# Data: publication PMC7862700, “An all-to-all approach to the identification of sequence-specific readers for epigenetic DNA modifications on cytosine”
# Experiments:
# Assay in all cases: DAPPL (digital affinity profiling via proximity ligation, sequencing); 10 mM Tris-HCl pH 7.5, 50 mM NaCl, 1 mM DTT, 4% glycerol, room temperature, 30 min; GST-TFs on glutathione beads, 16-mer random dsDNA library, 0.1% formaldehyde crosslink after washing; high values mean tight binding
# Details in all cases: protein: recombinant; tags: N-terminal GST; dsDNA, one strand shown
# FLI1 = biological target: T1, FLI1 (Homo sapiens, UniProt Q01543 1-452)
# T1 sequence: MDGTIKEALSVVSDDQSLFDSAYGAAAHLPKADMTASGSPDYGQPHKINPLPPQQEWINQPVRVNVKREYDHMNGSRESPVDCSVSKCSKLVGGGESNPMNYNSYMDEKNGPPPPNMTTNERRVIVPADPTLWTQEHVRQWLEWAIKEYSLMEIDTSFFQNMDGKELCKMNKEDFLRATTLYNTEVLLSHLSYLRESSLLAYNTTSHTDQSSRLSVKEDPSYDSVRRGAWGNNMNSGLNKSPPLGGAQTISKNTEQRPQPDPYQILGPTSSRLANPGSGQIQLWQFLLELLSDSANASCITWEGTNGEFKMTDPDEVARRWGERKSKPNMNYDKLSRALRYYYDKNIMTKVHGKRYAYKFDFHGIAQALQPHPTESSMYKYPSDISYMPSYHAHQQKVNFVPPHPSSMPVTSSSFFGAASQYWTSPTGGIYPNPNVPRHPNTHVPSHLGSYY
# In short: (§1)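 The binding signal reported is, for every hexamer, its read frequency for a factor over its read frequency for the tag-only sample. Reads came from pools of yeast-expressed, GST-fused human transcription factors on glutathione beads, barcoded with DNA and mixed with that sample, which were incubated with 200 nmole of a random double-stranded 16-mer DNA library in Tris/NaCl/DTT/glycerol buffer at room temperature for 30 min. After washing, the pools were crosslinked with 0.1% formaldehyde, proximity-ligated with BsaI/T4 ligase for 1 h at 37 °C, PCR-amplified and sequenced on an Illumina NextSeq500.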
# ELK1 = biological target: T2, ELK1 (Homo sapiens, UniProt P19419 1-428)
# T2 sequence: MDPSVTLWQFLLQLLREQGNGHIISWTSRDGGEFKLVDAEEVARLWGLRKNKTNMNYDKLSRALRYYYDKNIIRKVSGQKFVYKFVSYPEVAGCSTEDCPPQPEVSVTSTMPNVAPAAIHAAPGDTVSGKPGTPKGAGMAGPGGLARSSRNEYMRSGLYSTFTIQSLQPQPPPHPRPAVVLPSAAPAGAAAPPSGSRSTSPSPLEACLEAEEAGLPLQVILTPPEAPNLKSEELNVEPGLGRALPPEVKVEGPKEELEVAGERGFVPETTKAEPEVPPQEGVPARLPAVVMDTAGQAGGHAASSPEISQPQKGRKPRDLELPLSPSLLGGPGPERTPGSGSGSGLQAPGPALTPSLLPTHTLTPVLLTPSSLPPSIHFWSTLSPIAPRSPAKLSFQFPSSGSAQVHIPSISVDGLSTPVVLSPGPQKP
# In short: as §1
# GABPA = biological target: T3, GABPA (Homo sapiens, UniProt Q06546 1-454)
# T3 sequence: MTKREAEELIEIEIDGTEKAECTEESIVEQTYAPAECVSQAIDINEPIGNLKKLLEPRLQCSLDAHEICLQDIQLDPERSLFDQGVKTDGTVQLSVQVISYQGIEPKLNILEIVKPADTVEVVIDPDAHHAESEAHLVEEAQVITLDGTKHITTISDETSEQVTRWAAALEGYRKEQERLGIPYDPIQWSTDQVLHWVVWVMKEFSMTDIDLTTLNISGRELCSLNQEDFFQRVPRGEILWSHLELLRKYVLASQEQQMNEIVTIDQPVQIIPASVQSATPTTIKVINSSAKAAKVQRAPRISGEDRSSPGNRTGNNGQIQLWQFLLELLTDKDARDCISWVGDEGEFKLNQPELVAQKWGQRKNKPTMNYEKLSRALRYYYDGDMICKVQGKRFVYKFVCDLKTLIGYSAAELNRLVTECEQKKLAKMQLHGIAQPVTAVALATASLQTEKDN
# In short: as §1
# ERG = biological target: T4, ERG (Homo sapiens, UniProt P11308 1-479)
# T4 sequence: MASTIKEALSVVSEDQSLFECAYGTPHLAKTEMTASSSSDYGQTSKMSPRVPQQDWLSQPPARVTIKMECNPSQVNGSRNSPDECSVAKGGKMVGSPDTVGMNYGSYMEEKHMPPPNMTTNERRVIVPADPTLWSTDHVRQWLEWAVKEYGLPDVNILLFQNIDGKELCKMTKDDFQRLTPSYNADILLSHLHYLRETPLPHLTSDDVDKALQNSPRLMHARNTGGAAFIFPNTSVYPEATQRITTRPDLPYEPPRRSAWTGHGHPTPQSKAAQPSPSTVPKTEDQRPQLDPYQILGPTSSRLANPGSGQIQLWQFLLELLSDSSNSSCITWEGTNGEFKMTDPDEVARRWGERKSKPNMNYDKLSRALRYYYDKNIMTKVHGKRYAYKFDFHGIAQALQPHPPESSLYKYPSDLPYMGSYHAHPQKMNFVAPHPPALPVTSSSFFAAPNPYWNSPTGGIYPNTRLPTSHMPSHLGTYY
# In short: as §1
# ELF1 = ELF1 (Homo sapiens, UniProt P32519 1-619)
# In short: as §1
# EHF = biological target: T5, EHF (Homo sapiens, UniProt Q9NZC4 1-300)
# T5 sequence: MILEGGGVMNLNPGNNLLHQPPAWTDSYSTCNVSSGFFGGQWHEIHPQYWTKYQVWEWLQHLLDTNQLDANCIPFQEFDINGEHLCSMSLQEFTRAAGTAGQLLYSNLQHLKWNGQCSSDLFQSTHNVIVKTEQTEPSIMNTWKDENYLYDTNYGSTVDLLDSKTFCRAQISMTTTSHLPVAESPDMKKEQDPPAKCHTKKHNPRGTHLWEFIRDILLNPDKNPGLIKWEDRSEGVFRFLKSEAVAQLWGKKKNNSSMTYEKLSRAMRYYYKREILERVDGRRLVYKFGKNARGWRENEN
# In short: as §1
# SPI1 = SPI1 (Homo sapiens, UniProt P17947 1-270)
# In short: as §1
# SPIB = SPIB (Homo sapiens, UniProt Q01892 1-262)
# In short: as §1
# ELK3 = biological target: T6, ELK3 (Homo sapiens, UniProt P41970 1-407)
# T6 sequence: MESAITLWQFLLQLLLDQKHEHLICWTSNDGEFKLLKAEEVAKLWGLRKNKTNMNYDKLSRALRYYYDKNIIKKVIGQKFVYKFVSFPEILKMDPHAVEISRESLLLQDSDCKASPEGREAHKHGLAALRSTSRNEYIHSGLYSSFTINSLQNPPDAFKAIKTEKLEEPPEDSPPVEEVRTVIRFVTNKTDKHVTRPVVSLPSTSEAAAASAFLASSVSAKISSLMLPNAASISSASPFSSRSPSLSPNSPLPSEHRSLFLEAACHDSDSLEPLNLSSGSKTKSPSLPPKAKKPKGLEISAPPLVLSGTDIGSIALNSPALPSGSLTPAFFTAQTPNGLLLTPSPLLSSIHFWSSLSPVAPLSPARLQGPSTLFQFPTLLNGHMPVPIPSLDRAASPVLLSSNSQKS
# In short: as §1
# Sequence of SPIB (Q01892 whole entry): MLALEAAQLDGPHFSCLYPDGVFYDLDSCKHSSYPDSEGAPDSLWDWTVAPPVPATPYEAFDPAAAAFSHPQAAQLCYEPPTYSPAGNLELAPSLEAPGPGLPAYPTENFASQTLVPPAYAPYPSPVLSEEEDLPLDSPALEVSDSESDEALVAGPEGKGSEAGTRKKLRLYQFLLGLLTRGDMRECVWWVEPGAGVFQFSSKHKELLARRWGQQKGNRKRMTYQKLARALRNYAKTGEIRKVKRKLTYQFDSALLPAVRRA
# Sequence of ELF1 (P32519 whole entry): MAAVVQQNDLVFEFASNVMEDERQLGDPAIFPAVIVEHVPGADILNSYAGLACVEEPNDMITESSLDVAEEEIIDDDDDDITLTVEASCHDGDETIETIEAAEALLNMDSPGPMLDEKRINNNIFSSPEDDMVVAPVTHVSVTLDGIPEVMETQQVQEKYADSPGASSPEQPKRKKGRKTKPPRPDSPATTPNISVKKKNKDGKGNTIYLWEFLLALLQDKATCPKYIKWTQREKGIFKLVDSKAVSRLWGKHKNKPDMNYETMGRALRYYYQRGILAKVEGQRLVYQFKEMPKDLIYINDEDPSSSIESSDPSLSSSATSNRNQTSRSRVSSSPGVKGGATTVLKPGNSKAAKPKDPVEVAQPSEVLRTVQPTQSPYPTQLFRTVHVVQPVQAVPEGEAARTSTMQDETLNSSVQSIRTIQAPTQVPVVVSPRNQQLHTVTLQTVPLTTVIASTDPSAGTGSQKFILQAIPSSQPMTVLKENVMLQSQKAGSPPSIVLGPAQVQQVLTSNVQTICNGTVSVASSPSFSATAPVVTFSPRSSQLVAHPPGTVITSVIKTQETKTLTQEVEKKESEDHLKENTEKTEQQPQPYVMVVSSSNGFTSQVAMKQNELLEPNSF
Sequence,binding signal (FLI1),binding signal (ELK1),binding signal (GABPA),binding signal (ERG),binding signal (ELF1),binding signal (EHF),binding signal (SPI1),binding signal (SPIB),binding signal (ELK3)
ACCTCA,"1.2 fold enrichment (6-mer frequency, TF over GST control)","1.16 fold enrichment (6-mer frequency, TF over GST control)","1.29 fold enrichment (6-mer frequency, TF over GST control)","1.15 fold enrichment (6-mer frequency, TF over GST control)","1.23 fold enrichment (6-mer frequency, TF over GST control)","1.28 fold enrichment (6-mer frequency, TF over GST control)","1.22 fold enrichment (6-mer frequency, TF over GST control)","1.19 fold enrichment (6-mer frequency, TF over GST control)","1.19 fold enrichment (6-mer frequency, TF over GST control)"
CTGGCC,"1.22 fold enrichment (6-mer frequency, TF over GST control)","1.13 fold enrichment (6-mer frequency, TF over GST control)","1.19 fold enrichment (6-mer frequency, TF over GST control)","1.29 fold enrichment (6-mer frequency, TF over GST control)","1.23 fold enrichment (6-mer frequency, TF over GST control)","1.13 fold enrichment (6-mer frequency, TF over GST control)","1.28 fold enrichment (6-mer frequency, TF over GST control)","1.18 fold enrichment (6-mer frequency, TF over GST control)","1.06 fold enrichment (6-mer frequency, TF over GST control)"
TACTCG,"1.33 fold enrichment (6-mer frequency, TF over GST control)","1.29 fold enrichment (6-mer frequency, TF over GST control)","1.34 fold enrichment (6-mer frequency, TF over GST control)","1.14 fold enrichment (6-mer frequency, TF over GST control)","1.34 fold enrichment (6-mer frequency, TF over GST control)","1.16 fold enrichment (6-mer frequency, TF over GST control)","1.22 fold enrichment (6-mer frequency, TF over GST control)","1.18 fold enrichment (6-mer frequency, TF over GST control)","1.22 fold enrichment (6-mer frequency, TF over GST control)"
CAATTG,"1.32 fold enrichment (6-mer frequency, TF over GST control)","1.19 fold enrichment (6-mer frequency, TF over GST control)","1.26 fold enrichment (6-mer frequency, TF over GST control)","1.14 fold enrichment (6-mer frequency, TF over GST control)","1.28 fold enrichment (6-mer frequency, TF over GST control)","1.27 fold enrichment (6-mer frequency, TF over GST control)","1.25 fold enrichment (6-mer frequency, TF over GST control)","1.16 fold enrichment (6-mer frequency, TF over GST control)","1.23 fold enrichment (6-mer frequency, TF over GST control)"
ATTAGG,"1.06 fold enrichment (6-mer frequency, TF over GST control)","1.06 fold enrichment (6-mer frequency, TF over GST control)","1.1 fold enrichment (6-mer frequency, TF over GST control)","1.05 fold enrichment (6-mer frequency, TF over GST control)","1.06 fold enrichment (6-mer frequency, TF over GST control)","1.1 fold enrichment (6-mer frequency, TF over GST control)","1.07 fold enrichment (6-mer frequency, TF over GST control)","1.06 fold enrichment (6-mer frequency, TF over GST control)","1.1 fold enrichment (6-mer frequency, TF over GST control)"
TGTATA,"1.08 fold enrichment (6-mer frequency, TF over GST control)","1.11 fold enrichment (6-mer frequency, TF over GST control)","1.02 fold enrichment (6-mer frequency, TF over GST control)","1.03 fold enrichment (6-mer frequency, TF over GST control)","1.04 fold enrichment (6-mer frequency, TF over GST control)","1.18 fold enrichment (6-mer frequency, TF over GST control)","1.03 fold enrichment (6-mer frequency, TF over GST control)","1.19 fold enrichment (6-mer frequency, TF over GST control)","1.15 fold enrichment (6-mer frequency, TF over GST control)"
TCCCTT,"1.63 fold enrichment (6-mer frequency, TF over GST control)","1.56 fold enrichment (6-mer frequency, TF over GST control)","1.47 fold enrichment (6-mer frequency, TF over GST control)","1.67 fold enrichment (6-mer frequency, TF over GST control)","1.62 fold enrichment (6-mer frequency, TF over GST control)","1.5 fold enrichment (6-mer frequency, TF over GST control)","1.69 fold enrichment (6-mer frequency, TF over GST control)","1.61 fold enrichment (6-mer frequency, TF over GST control)","1.37 fold enrichment (6-mer frequency, TF over GST control)"
